Source: ChEMBL document CHEMBL3433997, “St. Jude Leishmania screening dataset” (2016)

Legend:
Format in all cases: functional
[1] = target: Solute carrier family 2, facilitated glucose transporter member 1 (Homo sapiens) (UniProt P11166); test: ST_JUDE_LEISH: Cytotoxicity at 2uM final concentration against transgenic Leishmania Mexicana promastigotes LmGLUT1 that are glucose transport deficient and complemented with the human glucose transporter GLUT1. Activity is measured by DNA content using SYBR green in vitro
[2] = target: Hexose transporter 1 (Plasmodium falciparum) (UniProt O97467); test: ST_JUDE_LEISH: Cytotoxicity at 2uM final concentration against transgenic Leishmania Mexicana promastigotes LmPfHT that are glucose transport deficient and complemented with the Plasmodium falciparum hexose transporter. Activity is measured by DNA content using SYBR green in vitro
[3] = target: Glucose transporter (Leishmania mexicana) (UniProt O61059); test: ST_JUDE_LEISH: Cytotoxicity at 2uM final concentration against transgenic Leishmania Mexicana promastigotes LmGT2 that are glucose transport deficient and complemented with the L. Mexicana glucose transporter 2. Activity is measured by DNA content using SYBR green in vitro

Solute carrier family 2, facilitated glucose transporter member 1 (Homo sapiens), sequence (P11166 whole entry): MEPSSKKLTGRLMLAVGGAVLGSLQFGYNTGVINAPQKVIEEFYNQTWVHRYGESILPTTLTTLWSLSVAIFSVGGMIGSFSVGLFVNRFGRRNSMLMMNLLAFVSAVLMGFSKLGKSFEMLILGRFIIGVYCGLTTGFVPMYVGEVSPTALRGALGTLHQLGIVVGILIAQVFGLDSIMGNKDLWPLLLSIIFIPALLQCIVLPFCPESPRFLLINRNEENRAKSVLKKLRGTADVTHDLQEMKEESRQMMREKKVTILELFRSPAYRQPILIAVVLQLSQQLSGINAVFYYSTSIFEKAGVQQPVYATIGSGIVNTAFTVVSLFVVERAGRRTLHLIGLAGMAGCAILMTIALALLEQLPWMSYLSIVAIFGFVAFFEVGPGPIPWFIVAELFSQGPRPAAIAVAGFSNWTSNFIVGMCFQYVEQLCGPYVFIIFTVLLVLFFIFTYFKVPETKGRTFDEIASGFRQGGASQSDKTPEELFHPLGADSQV

Compound | inhibition [1] | inhibition [2] | inhibition [3]
O=C(/C=C/c1ccc(Cl)c(Cl)c1)NCCCN1CCC(c2c[nH]c3ccccc23)CC1 | 6.28% | 5.12% | 6.57%
CCc1ccccc1N1CCN(CCCC(=O)c2ccc(NC(=O)c3ccc(Cl)cc3)cc2)CC1 | 3.6% | 3.75% | 4.09%
Fc1ccc2[nH]c(-c3cccc(-c4ccc(CN5CCN(c6cnccn6)CC5)cc4)c3)nc2c1 | 14.3% | 12.5% | 8.14%
O=S(=O)(c1ccccc1C(F)(F)F)C1CC2CCC(C1)N2S(=O)(=O)c1ccc(Cl)c(C(F)(F)F)c1 (stereo not drawn) | 4.13% | 2.35% | 0.74%
Cc1ccc2c(-c3ccc([N+](=O)[O-])o3)cc(C)nc2c1 | 54.3% | 46.4% | 7.05%
Oc1cc(NCCCNC2CCc3c(Cl)cc(Cl)cc32)nc2ccccc12 (stereo not drawn) | 0.63% | 0.11% | 3.08%
CCCCOc1c(CCNCCCCNCCc2cc(OC)c3ccccc3c2OCCCC)cc(OC)c2ccccc12 | 4.98% | 5.5% | 2.03%
CCc1cc(NC2CCN(C)CC2)nc(Nc2cccc(OC)c2)n1 | 15% | 10% | 6.53%
CCOc1cc(C(=O)NCC2CCN(CC3CCCCC3)CC2)ccc1-c1nc2cc(Cl)ccc2[nH]1 | 0.56% | 1.54% | 1.19%
Cc1cc(C)cc(Oc2c(C(F)(F)F)oc3c(CN4CC(C)OC(C)C4)c(O)ccc3c2=O)c1 (stereo not drawn) | -0.42% | -1.36% | 1.31%
CCc1nc(N)nc(N)c1-c1ccc(Cl)cc1 | 2.26% | 3.31% | 3.36%
O=C(Nc1ccccc1)N(Cc1ccccc1-c1cccc(CNC2CCCC2)c1)C1CCN(Cc2ccccc2)CC1 | 0.15% | 1.64% | 4.91%
CCOC(=O)C(C#N)NC(=O)C=Cc1ccccc1 (stereo not drawn) | 7.73% | 6.93% | 5.14%
N#Cc1cccc(Nc2nccc(NCC(O)c3ccc(C(F)(F)F)cc3)n2)c1 (stereo not drawn) | 3.05% | 3.09% | 0.03%
CC(C)[C@@H](NC(=O)NC1CCC(CCN2C3CCC2CC(OC(=O)C(CO)c2ccccc2)C3)CC1)C(O)(c1ccccc1)c1ccccc1 (stereo partly drawn) | 8.23% | 8.36% | 4.86%
O=C(NCCCN1CCCC1=O)NCc1ccccc1 | 0.3% | -0.23% | -0.11%
Cc1ccc(Nc2nccc(N(C)c3ccc4c(c3)nc(NC(=O)Cc3ccc(Cl)c(Cl)c3)n4C)n2)cc1S(N)(=O)=O | 6.81% | 11.6% | 5.64%
CN(C)Cc1c(O)ccc2[nH]c(-c3cccc(F)c3)nc12 | 2.87% | 2.53% | 0.64%
CC(O)C1CCCCN1C(=O)c1cccc(-c2cccc(-c3nc4ccccc4[nH]3)c2)c1 (stereo not drawn) | 0.78% | 0.15% | -0.24%
CCN(CC)c1ccc(-c2nc3cc(Cl)cnc3[nH]2)cc1 | 5.04% | 5.32% | 3.88%
CC(C)N1CCC(N(Cc2ccc(-c3ccc(C(F)(F)F)cc3)cc2)C(=O)Cn2c(CCc3cccc(F)c3F)cc(=O)c3cn(C)nc32)CC1 | 10.3% | 8.4% | 13%
CC(C)CCN1CCC(Oc2ccc(NC(=O)c3cccs3)cc2Cl)CC1 | 0.82% | 4.49% | 3.68%
Cc1ccc(CNC(=O)c2cc3c(=O)n4ccccc4nc3n(CCCN3CCOCC3)c2=N)cc1 | 8.03% | 6.83% | 7.61%
COc1ccc(Cl)cc1N1CCN(CCCNC(=O)c2ccc(-c3nc4c(C)cccc4[nH]3)s2)CC1 | 1.19% | -0.51% | -1.08%

Compound | inhibition [1] | inhibition [2] | inhibition [3]
N=C(N)Nc1nc(-c2cccc(NC(=O)NCCc3c[nH]c4ccc(OCc5ccccc5)cc34)c2)cs1 | 0.6% | 1.4% | 0.56%
NCCNC(=O)c1ccc(-c2cnc3[nH]cc(-c4ccc(C(N)=O)cc4)c3c2)cc1 | 3.65% | 2.58% | 2.98%
CN1CCCN(Cc2ccc(-c3cccc(NC(=O)c4ccc(F)cc4)c3)cc2)CC1 | 19.9% | 13.8% | 12.4%
CCN(CC)CCN(Cc1ccc(-c2ccc(C(F)(F)F)cc2)cc1)C(=O)Cn1cc(CCCc2cccc(F)c2F)c(=O)c2ccccc21 | 4.03% | 3.93% | 4.35%
COc1ccc(F)cc1-c1cccc(CNC2CCN(CC3Cn4c(=O)ccc5ccc(F)c3c54)CC2)c1 (stereo not drawn) | 10.1% | 14.3% | 18.8%
COc1nc2c(CCN3CCC(NCc4ccc5c(c4)NC(=O)CO5)CC3)c(Cl)cnc2cc1F | 3.07% | 0.9% | 1.45%
CC(C)Oc1cc2c(cc1NS(=O)(=O)c1ccc(-c3ccc(Cl)cc3)cc1)CCN(C)CC2 | 2.55% | 7.31% | 4.31%
Cc1ccc(-c2nn3c(O)c4c(nc3c2C)CCCC4)cc1 | -0.48% | 1.68% | 1.28%
COc1ccc(Br)cc1/C=C/C(=O)Nc1ccc(C2CCCN(C)C2)cc1 (stereo not drawn) | 3.89% | 2.73% | 5.71%
COc1cc(NC(=O)/C=C/c2cc(F)cc(F)c2F)cc(OCCN2CCC(O)(c3ccccc3)CC2)c1 | 3.43% | 1.97% | 2.47%
Cc1cccc(C(=O)Nc2ccnc(N3CCC(N(C)Cc4cccc(O)c4)CC3)c2)c1 | 2.07% | 1.88% | 3.02%
COC(=O)CCn1c(C2CCN(CC3CCC(NC(=O)/C=C/c4ccc(Cl)c(Cl)c4)CC3)CC2)nc2ccccc21 (stereo not drawn) | 0.97% | 2.03% | 3.04%
CCOc1ccc(-c2nc(NC(=O)COc3ccc(OC)cc3)sc2C)cc1 | 9.63% | 10% | 10.1%
Cc1ccc(NC(=O)NC2CCN(CCCCCNC(=O)/C=C/c3ccc(Cl)c(Cl)c3)CC2)cc1C | -0.29% | -0.57% | -1.51%
O=C(Nc1ccc(OC2CCN(Cc3ccco3)CC2)c(Cl)c1)c1ccc2ncccc2c1 | 4.38% | 2.97% | 2.34%
CN(C)CCN1CCN(CCCN2c3ccccc3Sc3ccc(C(F)(F)F)cc32)CC1 | 3.37% | 3.77% | 3.66%
CCOc1ccc2[nH]c(C)cc(=NN=Cc3ccccc3)c2c1 | 3.33% | 2.11% | 2.8%
COc1ccc(Nc2ncc3c(-c4cccc(NC(=O)Cc5cccnc5)c4)c[nH]c3n2)cc1OC | -2.6% | -0.55% | -1.58%
CS(=O)(=O)c1ccc(CNCc2ccc(-c3cccc(-c4nc5cc(C(F)(F)F)ccc5[nH]4)c3)cc2)cc1 | 3.2% | 3.79% | 1.5%
N[C@@H](CCNC1CCN(c2cccc(C(F)(F)F)c2)CC1)Cc1ccc(F)c(F)c1 | 99.5% | 54.5% | 101%
OC(CNC1CCCCC1)Cn1c2ccc(I)cc2c2cc(I)ccc21 (stereo not drawn) | 0.77% | 1.51% | 1.17%
Cc1cc(=O)c2cc(Oc3cccc(OC(F)(F)F)c3)ccc2[nH]1 | 1.1% | 2.75% | 4.49%
Cc1[nH]c(C)c(-c2ccc(Oc3ccc(Cl)cc3)cc2)c(=O)c1C | 11.4% | 30.5% | 1.29%
COc1ccc(Nc2ncc(Cl)c(Nc3cccnc3C(N)=O)n2)cc1N1CCN(C)CC1 | 89.9% | 92.6% | 85.9%

Compound | inhibition [1] | inhibition [2] | inhibition [3]
CN1CCC(NCc2ccc(-c3cccc(S(=O)(=O)NCCc4ccccn4)c3)cc2)CC1 | 0.27% | -0.63% | 1.83%
Cc1ncccc1-c1cccc2c(NC(=O)Nc3ccc4nccc(N5CCN(C)CC5)c4c3)cccc12 | 4.96% | 3.58% | 1.71%
Cc1ccnc(NC(c2cccc(OCc3ccccc3)c2)c2ccc3cccnc3c2O)c1 (stereo not drawn) | 0.07% | 1.21% | -1.47%
Cc1cccc2nc(-c3ccc(-c4cccc(CNCCc5ccncc5)c4)cc3)[nH]c12 | 5.55% | 3.23% | 0.92%
Cc1csc(-c2nonc2NC(=O)COc2ccccc2C(C)C)n1 | 2.07% | -1.84% | 2.3%
CSc1ccc2nccc(Nc3ccc(Oc4ccccc4)cc3)c2c1 | 5.73% | 6.24% | 1.56%
CCn1c(-c2nonc2N)nc2c(C#CC(C)(C)O)ncc(OCCNCCc3ccc(OC)cc3)c21 | 5.15% | 9.69% | 2.23%
COc1ccccc1CCNc1nc(C)cc(N[C@@H](CC(C)C)C(=O)NCCc2ccccc2)n1 | 2.53% | 5.72% | 2.57%
FC(F)(F)c1ccc2[nH]c(-c3ccc(-c4cccc(CN5CCC(CCN6CCCCC6)CC5)c4)cc3)nc2c1 | 3.12% | 4.82% | 2.53%
Cc1ccc(NC(=O)Nc2ccc(I)c(OCCN(C)C)c2)cc1Cl | 10.6% | 7.2% | 5.01%
CC(=O)Nc1ccc(S(=O)(=O)Nc2ccc(Nc3nc(C)cc(N(C)C)n3)cc2)cc1 | -1.06% | 0.57% | 2.61%
c1cc(-c2ccc(CNCCCn3ccnc3)cc2)cc(-c2nc3ccccc3[nH]2)c1 | 2.87% | 2.53% | 0.93%
CCCCCC(C)C(C)c1cc(O)c2c(c1)OC(C)(C)CC2=Cc1ccncc1 (stereo not drawn) | 12.6% | 11.5% | 10.7%
CC(C)C(=O)NC(c1ccc(N(C)C)cc1)c1cc(Cl)c2cccnc2c1O (stereo not drawn) | 3.89% | 4.2% | 1.29%
CCc1cccc2sc(N3CCN(C(=O)c4ccc([N+](=O)[O-])o4)CC3)nc12 | 71.2% | 69.1% | 36.8%
O=C(Nc1ccc(C(F)(F)F)cc1)c1ccc(NCCCN2CCCCCC2)c([N+](=O)[O-])c1 | 5.54% | 6.55% | 6.28%
CN(C)c1ccc(CN2CCC(CNC(=O)c3cc(-c4ccccc4F)cs3)C2)cc1 (stereo not drawn) | 1.96% | 1.98% | 2.12%
Oc1ccc(CCCc2cc(Oc3c(I)cc(CCc4ncc[nH]4)cc3I)ccc2O)cc1 | 1.08% | -0.28% | -1.55%
COc1ccc2nccc([C@@H](O)CN3CCC(NCc4ccc5c(n4)NCCC5)CC3)c2c1 | 6.88% | 6.43% | 6.5%
COc1cccc(CN(C(=O)Nc2ccccc2F)[C@H]2C[C@H]3C(=O)Nc4cc(F)ccc4C(=O)N3C2)c1 | 4.68% | 4.97% | 5.37%
C[C@@H](N)C#Cc1cc2c(Nc3ccc(OCc4cccc(F)c4)c(Cl)c3)ncnc2s1 | 2.5% | 4.76% | 2.27%
COC(=O)C(=O)c1c(-c2ccccc2)c(-c2ccc(OC)c(OC)c2)c2c3cc(OC)c(OC)cc3ccn12 | 13.2% | 10.2% | 8.49%
CCn1c(-c2nonc2N)nc2cnc(Oc3cccc(NC(=O)c4ccc(OCCN(C(C)C)C(C)C)cc4)c3)cc21 | 15.1% | 18.2% | 5.45%
